CF NFkB block – blocks PAF-induced NF-kB reporter in cystic fibrosis cells; inhibition, % at 5 µM; KKLEB NF-kB-GFP reporter, GFP fluorescence overnight; 360,000 compounds, 0.86% hits;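 active = at least 50% inhibition at 5 µM, scaled per plate between neutral and stimulator controls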;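 note: PAF is a Pseudomonas aeruginosa culture filtrate used as stimulus; plate controls were PAF-stimulated DMSO wells for no effect and unstimulated DMSO wells for full effect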
KKLEB tox – reduces viability of KKLEB cystic fibrosis airway cells. KKLEB CF airway cells viability, ATPlite luminescence, overnight; active compounds read low; cells stimulated with P. aeruginosa culture filtrate. activity change (cytotoxicity), % at 5 µM. 360,000 compounds, 0.36% hits. AID 602141;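 active = corrected activity change at or below -50% at 5 µM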
Peg3 promoter – inhibitors of Peg3 promoter. inhibition, % at 20 µM. HeLa PEG-Prom luciferase reporter, luminescence, overnight. 360,000 compounds, 1.7% hits;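 active = inhibition of at least 50% at 20 µM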
HIF-2a block – blocks HIF-2a reporter activity; 786-0 RCC cells HIF-2a reporter, luciferase luminescence, overnight; inhibition, % at 18.8 µM; 360,000 compounds, 0.72% hits;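 active = inhibition of the luminescence signal of 40% or more relative to plate controls, in a single-dose primary screen at 18.75 µM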
TROY NFkB inh – inhibitors of TROY-dependent NF-kB signaling; 360,000 compounds, 0.98% hits; inhibition, % at 10 µM; Q293 LMP1-TROYcd NF-kB luciferase reporter, 4 h;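 active = compounds whose plate-normalised and pattern-corrected inhibition of the luciferase reporter signal at the single screening dose is 50% or more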
TWEAK Fn14 block – TWEAK-Fn14 signaling inhibition; TWEAK-stimulated Fn14 reporter cells, luciferase luminescence, 8 h; AID 1159606; inhibition, % at 10 µM; 360,000 compounds, 2% hits; in the data active = inhibition above about 50%
Numbers without * were called inactive. Rows were chosen to be rich in hits. Some 4% of all compounds tested hit in one or more screens of this group.

For O=C(O)CSCc1nc2scc(-c3ccccc3)c2c(=O)[nH]1 the results were CF NFkB block -20.6, KKLEB tox 20.4, Peg3 promoter 0.9, HIF-2a block 16.2, TROY NFkB inh 5.2 and TWEAK Fn14 block 1.2.
`CC(=O)c1ccc(N=Nc2ccc(N)cc2)cc1` gave CF NFkB block -23.0, KKLEB tox 0.3, Peg3 promoter -71.7, HIF-2a block -50.7, TROY NFkB inh 11.1 and TWEAK Fn14 block 69.1*.
COc1cc(CNC(C)(C)CO)cc(Br)c1OCc1ccccc1 was read as CF NFkB block 15.4, KKLEB tox -3.6, Peg3 promoter 0.0, HIF-2a block 9.8, TROY NFkB inh -13.2 and TWEAK Fn14 block 4.5.
`COc1ccc(-n2nc3cc(C)c(NC(=S)NC(=O)c4ccccc4C)cc3n2)cc1` gave CF NFkB block 55.2*, KKLEB tox -59.4*, Peg3 promoter -239.2, HIF-2a block -162.9, TROY NFkB inh -65.1 and TWEAK Fn14 block -83.6.
Screening Cc1cc(Oc2ccccc2)nc(-c2ccccc2)n1 returned CF NFkB block 11.8, KKLEB tox -10.7, Peg3 promoter -30.5, HIF-2a block -63.7, TROY NFkB inh -8.4 and TWEAK Fn14 block -21.0.
Screening O=C(Cn1ccc(NC(=O)OCc2ccccc2)nc1=O)NCCCn1ccnc1 returned CF NFkB block -2.1, KKLEB tox -5.7, Peg3 promoter 1.6, HIF-2a block 10.5, TROY NFkB inh -4.7 and TWEAK Fn14 block -4.1.
O=C(c1ccccc1)c1cnc(-c2ccc(Cl)cc2)s1 was read as CF NFkB block 2.5, KKLEB tox -1.4, Peg3 promoter -175.0, HIF-2a block -188.8, TROY NFkB inh 14.7 and TWEAK Fn14 block 61.7*.
CC(C)c1ccc(OCc2ccc(C(=O)O)o2)cc1 was read as CF NFkB block 13.4, KKLEB tox -7.3, Peg3 promoter 50.9*, HIF-2a block 48.9*, TROY NFkB inh -29.5 and TWEAK Fn14 block 36.6.
Screening CCOC(=O)C1=CCC(c2cccs2)N(S(=O)(=O)c2ccc(C)cc2)C1 (centres undefined) returned CF NFkB block 7.3, KKLEB tox -17.1, Peg3 promoter 28.2, HIF-2a block 7.5, TROY NFkB inh 14.7 and TWEAK Fn14 block -7.2.
For CCOc1cc(CNCCO)cc(Br)c1OCc1ccc(Cl)cc1 the results were CF NFkB block 3.5, KKLEB tox -12.0, Peg3 promoter 101.0*, HIF-2a block -11.6, TROY NFkB inh -17.8 and TWEAK Fn14 block -17.5.
For COc1ccc(CNC(=O)CS(=O)(=O)Cc2nc(-c3cccc(OC)c3)oc2C)cc1 the results were CF NFkB block -14.3, KKLEB tox 6.0, Peg3 promoter -4.4, HIF-2a block 10.3, TROY NFkB inh 13.6 and TWEAK Fn14 block 5.3.
`Nc1ccc(O)c2c(=O)cc(-c3ccccc3Cl)oc12` gave CF NFkB block 11.2, KKLEB tox -10.8, Peg3 promoter -239.1, HIF-2a block -262.1, TROY NFkB inh -58.9 and TWEAK Fn14 block 27.8.
For N/C(=N\N=C/c1ccc(F)cc1)N/N=C\c1ccc(F)cc1 the results were CF NFkB block -0.5, KKLEB tox -16.3, Peg3 promoter 23.2, HIF-2a block -99.3, TROY NFkB inh -6.4 and TWEAK Fn14 block -1.6.
`C[C@@H]1CN([C@H](C)CO)C(=O)CCCn2nncc2CO[C@H]1CN(C)Cc1ccc(Cl)c(Cl)c1` gave CF NFkB block 15.9, KKLEB tox -0.9, Peg3 promoter 10.7, HIF-2a block 7.2, TROY NFkB inh 11.1 and TWEAK Fn14 block 5.9.
For COc1ccc(SC[C@H](Cc2ccccc2)N2CC[C@@H](NC(=O)OCc3ccccc3)CCC2=O)cc1 the results were CF NFkB block 0.1, KKLEB tox 7.3, Peg3 promoter 9.4, HIF-2a block 11.2, TROY NFkB inh -7.6 and TWEAK Fn14 block 2.1.
Cc1ccc2c(C)nc(Nc3nc(CSc4nnnn4-c4ccccc4)cc(=O)[nH]3)nc2c1 was read as CF NFkB block 10.3, KKLEB tox 5.6, Peg3 promoter 52.6*, HIF-2a block 18.0, TROY NFkB inh -0.3 and TWEAK Fn14 block 33.7.
For CC(=O)Nc1ccc2[nH]c3ccccc3c2c1 the results were CF NFkB block -6.1, KKLEB tox 2.2, Peg3 promoter -52.2, HIF-2a block -112.4, TROY NFkB inh -15.1 and TWEAK Fn14 block -11.5.
Screening CC1CCc2c(sc3nc(SCC(=O)O)n(-c4ccccc4)c(=O)c23)C1 (centres undefined) returned CF NFkB block -9.6, KKLEB tox 8.4, Peg3 promoter -1.4, HIF-2a block 5.7, TROY NFkB inh -26.8 and TWEAK Fn14 block 88.7*.
`CCCCN(C(=O)c1ccccc1F)c1c(N)n(CCC)c(=O)[nH]c1=O` gave CF NFkB block -12.1, KKLEB tox -0.1, Peg3 promoter 73.2*, HIF-2a block 9.8, TROY NFkB inh -1.4 and TWEAK Fn14 block 29.5.
COc1cc2cc(NC(C)=O)cc(NCc3ccccc3)c2cc1OC was read as CF NFkB block -19.5, KKLEB tox 2.4, Peg3 promoter 12.1, HIF-2a block 14.4, TROY NFkB inh 58.7* and TWEAK Fn14 block -5.7.
Screening CCOc1ccc(S(=O)(=O)N(C(=O)c2ccco2)c2cc3sc(=O)oc3c3ccccc23)cc1 returned CF NFkB block 51.5*, KKLEB tox -9.6, Peg3 promoter 20.0, HIF-2a block 6.6, TROY NFkB inh 15.8 and TWEAK Fn14 block 31.6.
C=CC[n+]1ccc(/C=C2\C=Cc3cc(C)ccc3N2CC)c2ccccc21 was read as CF NFkB block 48.4, KKLEB tox -33.1, Peg3 promoter 43.1, HIF-2a block -18.3, TROY NFkB inh 50.2* and TWEAK Fn14 block 17.7.
Nc1c(C(=O)CSc2nccn2-c2cccc(F)c2)c(=O)[nH]c(=O)n1C1CC1 was read as CF NFkB block 6.5, KKLEB tox -2.3, Peg3 promoter 5.0, HIF-2a block 15.7, TROY NFkB inh 3.0 and TWEAK Fn14 block 10.1.
`O=C(Nc1ccc2c(c1)OCO2)C1CC(=O)N(c2ccc3c(c2)OCCO3)C1` (centres undefined) gave CF NFkB block 17.9, KKLEB tox -16.0, Peg3 promoter 8.5, HIF-2a block -7.2, TROY NFkB inh 2.8 and TWEAK Fn14 block 30.5.
For COc1cc(/C=C/C(=O)OCC(=O)NCCN2C(=O)CSC2=O)ccc1OCC#N the results were CF NFkB block -8.7, KKLEB tox 4.5, Peg3 promoter 9.1, HIF-2a block -2.6, TROY NFkB inh -8.6 and TWEAK Fn14 block -16.9.
For NS(=O)(=O)c1ccc(CCNCc2cc(Cl)ccc2OCc2ccccc2)cc1 the results were CF NFkB block 18.9, KKLEB tox 0.6, Peg3 promoter 9.8, HIF-2a block 6.6, TROY NFkB inh 14.2 and TWEAK Fn14 block 2.6.
